High-throughput results as filed in PubChem.
Most compounds without a hit are left out; they make up all but 19% or so of the library.
TDP1 inh: qHTS Assay for Inhibitors of Tyrosyl-DNA Phosphodiesterase (TDP1). Tyrosyl-DNA phosphodiesterase 1 (Homo sapiens), Q9NUW8. Potency, µM (doses to about 130 µM), inactives show top-dose activity change, negative = inhibition, most hits filed as inhibitors. AID 485290, 2010. recombinant TDP1, AlphaScreen DNA substrate cleavage. 350,000 compounds, 0.28% hits; note: potency is the fitted concentration of half-maximal effect; % is set by controls: 0 for no effect and ±100 for the full control effect; nearly all actives have a fitted effect of over 40% in size
Target sequence (Q9NUW8 whole entry, looked up): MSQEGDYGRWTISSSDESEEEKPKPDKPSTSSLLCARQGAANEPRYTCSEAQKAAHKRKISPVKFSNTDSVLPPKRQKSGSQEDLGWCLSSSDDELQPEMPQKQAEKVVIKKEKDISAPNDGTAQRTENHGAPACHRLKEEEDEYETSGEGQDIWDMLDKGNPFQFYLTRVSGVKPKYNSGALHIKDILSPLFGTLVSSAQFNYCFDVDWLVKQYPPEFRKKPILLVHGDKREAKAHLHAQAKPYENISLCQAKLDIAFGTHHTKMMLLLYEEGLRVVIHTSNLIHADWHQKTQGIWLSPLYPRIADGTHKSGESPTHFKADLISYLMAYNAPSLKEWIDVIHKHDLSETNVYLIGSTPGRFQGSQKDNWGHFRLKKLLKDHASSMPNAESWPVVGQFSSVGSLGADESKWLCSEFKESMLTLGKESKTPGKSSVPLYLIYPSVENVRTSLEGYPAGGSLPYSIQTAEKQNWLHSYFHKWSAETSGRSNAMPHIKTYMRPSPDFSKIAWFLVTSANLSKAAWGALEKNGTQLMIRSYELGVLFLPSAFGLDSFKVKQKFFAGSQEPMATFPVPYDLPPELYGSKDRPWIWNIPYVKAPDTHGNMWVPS
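Enzyme-compound mixtures sat 15 min at room temperature, followed by a 5 min reaction with 15 nM final substrate and 10 min with AlphaScreen beads. Recombinant human Tdp1 was used at 1 nM final.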
TDP1 cell CPT: qHTS for Inhibitors of human tyrosyl-DNA phosphodiesterase 1 (TDP1): qHTS in cells in presence of CPT; AID 686979, 2013; chicken DT40 Tdp1-/-;hTDP1 cells + 20 nM CPT, ATP luminescence, 48 h; Potency, µM (top dose mostly 46.2 µM), for inactives: at the top dose activity change, negative = growth inhibition, actives largely listed as inhibitors; 420,000 compounds, 12% hits; note: potency is the fitted concentration of half-maximal effect; % is set by controls: 0 for no effect and ±100 for the full control effect; nearly all actives have a fitted effect of over 55% in size
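Chicken DT40 Tdp1-/- cells stably complemented with human TDP1 were seeded at 400 cells/well in medium containing 20 nM camptothecin, exposed to pin-transferred compounds, and grown at 37 °C for at least 48 hr. Viability was read as ATP luminescence.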
TDP1 cell noCPT: qHTS for Inhibitors of human tyrosyl-DNA phosphodiesterase 1 (TDP1): qHTS in cells in absence of CPT | DT40 Tdp1-/- hTDP1 cells, no CPT, ATP luminescence, 48 h | Potency, µM (highest dose often 46.2 µM), for the others: at the highest dose activity change, negative = growth inhibition, actives largely listed as inhibitors | 420,000 compounds, 15% hits; note: potency is the fitted concentration of half-maximal effect; % is set by controls: 0 for no effect and ±100 for the full control effect; nearly all actives have a fitted effect of over 55% in size
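Luminescent ATP content (CellTiter-Glo) served as the growth readout. Knockout chicken DT40 cells expressing human TDP1 were exposed to compounds without camptothecin for a minimum 48 hr at 37 °C.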
IL-1B inflam inh: qHTS for Inhibitors of Inflammasome Signaling: IL-1-beta AlphaLISA Primary Screen. THP-1 LPS/ATP IL-1B secretion, AlphaLISA, 16 h; active compounds read low. activity change, % at 57.5 µM. 360,000 compounds, 4.7% hits; in the data active = activity change below about -50%; inconclusive = mostly about -30% to -49%; note: % is set by controls: 0 for no effect and ±100 for the full control effect
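Secreted IL-1B measured by AlphaLISA bead assay after 16 h compound exposure of THP-1 cells; compounds (final up to 57.5 uM) added 1 h before LPS (250 ng/mL) and ATP (1.25 mM) stimulation; lower signal means less secretion.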
TGFb SMAD3 inh: qHTS for Inhibitors of TGF-b; 410,000 compounds, 1.2% hits; HepG2 CAGA-GFP TGF-b/SMAD3 reporter, GFP fluorescence, 18 h; TGF-beta stimulated, 500 pg/mL final; AID 588855, 2011; Potency, µM (top dose mostly 46.1 µM), without a hit: at the top dose activity, negative = inhibition, most hits filed as inhibitors; note: potency is the fitted concentration of half-maximal effect; % is set by controls: 0 for no effect and ±100 for the full control effect; nearly all actives have a fitted effect of over 65% in size
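Inhibition was scored as loss of TGF-beta-induced (500 pg/mL final, 18 hours, 37 degrees C) GFP in HEPG2 cells carrying a CAGA-GFP reporter, in DMEM with 1% FBS. Well GFP was summed per cell; Activity was normalised to unstimulated and stimulated DMSO wells, then concentration-response fitting.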
HepG2 tox: qHTS for Inhibitors of TGF-b: Cytotox Counterscreen. HepG2 CAGA-GFP viability, ATP luminescence, 18 h. Potency, µM (top dose mostly 46.1 µM), for inactives: at the highest dose activity change, negative = cytotoxicity, hits mostly cytotoxic. 410,000 compounds, 0.76% hits. AID 588856, 2011; note: potency is the fitted concentration of half-maximal effect
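CellTiter-Glo luminescence gave cytotoxicity after 18 hours at 37 degrees C. The cells were HepG2 CAGA-GFP in 1% FBS DMEM, stimulated with 500 pg/mL TGF-beta after compound addition. %Activity was normalised to no-cell wells (complete cell-killing) and DMSO (no toxicity), and curves were fitted and classified.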
* marks the source's active call; other numbers are inactive results; u = inconclusive; x = no result given; ! = repeats disagree; [ ] = another dose, or the depositor's remark. Unless noted, calls come from the whole dose curve; as a rule, active = well fitted curve in the direction sought with a large enough effect; inconclusive = small, poorly fitted or top-dose-only effect, or another doubt; inactive = no such curve, though single readings can be large; an effect the other way counts as inactive or inconclusive.

SMILES	TDP1 inh	TDP1 cell CPT	TDP1 cell noCPT	IL-1B inflam inh	TGFb SMAD3 inh	HepG2 tox
Cc1ccc(Cl)cc1NC(=O)Cn1c(=O)oc2cc(S(=O)(=O)N3CCCCCC3)ccc21	4%	15µM*	16µM*	x	u	-56%
C=CCC(O)(C(=O)OC)c1ccccc1 (stereo not drawn)	2%	x	x	x	x	x
CC(C)CCOP(=O)(c1ccc(N(C)C)cc1)C(O)c1c(Cl)cccc1Cl (stereo not drawn)	x	u	16µM*	-17	-30%	-28%
Cc1ccc(Cn2cc(C=O)c(-c3ccc(C)cc3)n2)cc1	4%	u	u	-58*	u	-23%
COP(=O)(OC)c1nc(-c2ccc([N+](=O)[O-])cc2)oc1N1CCCCC1	x	u	21µM*	-11	9%	-13%
CC(=O)N1CCCc2cc(S(=O)(=O)N3CCCC(C(=O)Nc4cccc(F)c4)C3)ccc21 (stereo not drawn)	7%	u	u	2	u	2%
Clc1ccc(CO[C@@H](Cn2ccnc2)c2ccc(Cl)cc2Cl)cc1	15%[56.1 µM]	x	x	x	x	x
COc1cccc(NP2(=O)OCC(C)([N+](=O)[O-])CO2)c1 (stereo not drawn)	x	6%	2%	-1	-8%	-1%
c1ccc(CCN2CCCC2)cc1	x	-1%	-7%	x	2%	-1%
O=C(Cn1c(=O)nc(-c2ccccc2)c2cc(Cl)ccc21)NCc1ccccc1	4%	7.3µM*	16µM*	x	-7%	1%
O=Cc1cn(Cc2c(F)cccc2Cl)c2ccccc12	2%	u	u	-24	3.5µM*	-6%
CN1C[C@H](CO)C=C2c3cccc4[nH]cc(c34)C[C@H]21	-6%	3.7µM*	u	-11	-17%	3%
CCCCCCCCCCCCOCCOCCOCCOCCOCCOCCOCCOCCOCCO	8%	6.7µM*	6.7µM*	x	x	x
C#CCOS(=O)OC1CCCCC1Oc1ccc(C(C)(C)C)cc1 (stereo not drawn)	7%	-26%	-24%	x	x	x
COC(=O)C1=C(c2ccc(OC)c(OC)c2)C[C@@H]2CC[C@H]1N2C(=O)N1CCOCC1	-3%	21µM*	u	9	8%	0%
CCC(=O)c1cn(Cc2ccc(C#N)cc2)c2ccccc12	2%	-16%	u	-14	0%	16%
O=S(=O)(c1cccc2ccccc12)N1Cc2ccccc2-n2nncc2C1	x	23µM*	12µM*	8	5%	-12%
C=COC(C)=O	9%	x	x	x	x	x
O=C(Nc1ccc(Br)cc1)c1ccc(Cl)c(S(=O)(=O)N2CCCCCC2)c1	12%	u	16µM*	x	-8%	-13%
COc1cc(OC)c(OC)cc1/C=C1/C(=O)NC(=O)N(Cc2ccccc2)C1=O	-5%	-1%	u	-16	2%	-15%
CCOC(=O)CC(SP(=S)(OC)OC)C(=O)OCC (stereo not drawn)	-12%	0.022µM*!	4.3µM*!	x	x	x
NS(=O)(=O)c1cc(C2(O)NC(=O)c3ccccc32)ccc1Cl (stereo not drawn)	10%[56.1 µM]	-18%	-2%	8	8%	4%
C=C/C(=C/C(=O)C[C@H](C)C[C@@H](C)CC[C@H](O)[C@H](C)C(=O)C[C@@H](O)[C@H](C)[C@@H](C)OC(=O)C[C@@H](O)C1=C(C)C(=O)OC1=O)CC	-9%[21 µM]	x	x	x	x	x
COC(=O)C1=C(c2cccc(Cl)c2)C[C@@H]2CC[C@H]1N2C(=O)NCC1CC1	-1%	16µM*	u	22	-7%	-46%
CCOc1ccc2nc(NC(=O)c3cccn(Cc4ccccc4Cl)c3=O)sc2c1	7%	-3%	15%	x	3%	4%
SMILES	TDP1 inh	TDP1 cell CPT	TDP1 cell noCPT	IL-1B inflam inh	TGFb SMAD3 inh	HepG2 tox
O=[N+]([O-])c1ccc(Oc2ccc(N=C=S)cc2)cc1	x	u	12µM*	x	x	x
COC(=O)C1=C(c2ccc(-c3ccccc3)c(F)c2)C[C@@H]2CC[C@H]1N2C(=O)NCCNC(C)=O	3%	21µM*	u	11	-11%	-6%
CCOC(=O)CNC(=S)N1CC2C[C@@H](C1)Cn1c2cccc1=O	x	-11%	18%	-6	0%	-3%
OC[C@@H](O)[C@H]1O[C@@H]2OC(C(Cl)(Cl)Cl)O[C@H]2[C@H]1O (stereo partly drawn)	2%	x	x	x	x	x
NC(=S)Nc1ccccc1	3%	x	x	x	x	x
CCN(CC)CCCNC(=O)c1c(O)c2ccccc2n(Cc2ccccc2)c1=O	1%	18µM*	23µM*	-29	u	-69%
Oc1cc2c(cc1O)[C@H]1c3ccccc3CN[C@H]1CC2	7%	18µM*	18µM*	x	x	x
COc1ccc2c(c1)[nH]c1c(C)nccc12	-1%	13µM*	20µM*	-72*	u	-11%
COc1ccc(Sc2cnn(-c3ccccc3)c(=O)c2Cl)cc1	0%	u	u	u	-8%	-25%
O=C1NC(=O)N(c2ccccc2)C(=O)/C1=C/c1ccoc1	-10%	u	-21%	20	35%	-15%
O=C(NCc1ccc2c(c1)CCN2C(=O)c1ccccc1)Nc1cccc(C(F)(F)F)c1	8%	15µM*	u	x	2.8µM*	-10%
O=[As](O)(O)c1ccc(N=Nc2ccc(O)cc2)cc1	-8%	2%	-8%	u	1%	-4%
COc1cccc(C(c2nnnn2Cc2ccccc2)N2CCC3(CC2)C(=O)NCN3c2ccccc2)c1OC (stereo not drawn)	x	u	u	u	u	6%
